# Where “and” joins values, the source holds several entries; their conditions need not be identical. Equal entries are not always repeated. Records with an inconclusive call do not appear. A call without a number means that no potency is given here. A structure can be active in one record and inactive in another. Calls of active or inactive are those of the source. Calls follow the shape of the dose curve; as a rule, active = well fitted curve in the direction sought with a large enough effect; inconclusive = small, poorly fitted or top-dose-only effect, or another doubt; inactive = no such curve, though single readings can be large; an effect the other way counts as inactive or inconclusive.
# Assays:
# [1] = biological target: ATP-dependent 6-phosphofructokinase (Trypanosoma brucei brucei) (UniProt O15648); experiment: qHTS Assay to Find Inhibitors of T. brucei phosphofructokinase: hit validation (AID 492961);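 also: luminescence reports ADP formed as PFK phosphorylates fructose-6-phosphate with ATP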
# Method in brief: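 Reaction: 0.1 M triethanolamine pH 8.0, 5 mM MgCl2, F6P 0.5 mM, ATP 0.1 mM, PFK 1.25 nM, 45 min RT. Read-out: ADP-Glo luminescence. Analysis: concentration-response fits, classed by r2 and efficacy.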
# [2] = qHTS profiling for inhibitors of Plasmodium falciparum proliferation (AID 504749); also: potency is read from the fitted curve at half-maximal effect; as to all read-outs here: nearly all actives have a fitted effect of over 60% in size; settings: P. falciparum in erythrocytes, SYBR Green DNA, 72 h; for activity, negative = inhibition: at 28.7 µM (top of the series)
# Method in brief: (§1)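 Quantitative HTS: compounds pinned into medium, infected erythrocytes added (0.3% parasitemia, 2.5% hematocrit), 72 h culture at 37 C under 5% CO2. Saponin/Triton lysis with SYBR Green I, overnight RT, then fluorescence read.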
# [3] = tested on: 3D7; experiment: as above; settings: P. falciparum in erythrocytes, SYBR Green DNA, 72 h; series mostly up to 28.7 µM
# Method in brief: as §1
# [4] = tested on: AA1029; experiment: as above; settings: P. falciparum in erythrocytes, SYBR Green DNA, 72 h; series mostly up to 28.7 µM
# Method in brief: as §1
# [5] = tested on: AS120; experiment: as above; settings: P. falciparum in erythrocytes, SYBR Green DNA, 72 h; series mostly up to 28.7 µM
# Method in brief: as §1
# [6] = tested on: ATS189; experiment: as above; settings: P. falciparum in erythrocytes, SYBR Green DNA, 72 h; series mostly up to 28.7 µM
# Method in brief: as §1
# [7] = tested on: CP185; experiment: as above; settings: P. falciparum in erythrocytes, SYBR Green DNA, 72 h; series mostly up to 28.7 µM
# Method in brief: as §1
# [8] = tested on: CP191; experiment: as above; settings: P. falciparum in erythrocytes, SYBR Green DNA, 72 h; series mostly up to 28.7 µM
# Method in brief: as §1
# [9] = tested on: CP211; experiment: as above; settings: P. falciparum in erythrocytes, SYBR Green DNA, 72 h; series mostly up to 28.7 µM
# Method in brief: as §1
# [10] = tested on: CP217; experiment: as above; settings: P. falciparum in erythrocytes, SYBR Green DNA, 72 h; series mostly up to 28.7 µM
# Method in brief: as §1
# [11] = tested on: CP238; experiment: as above; settings: P. falciparum in erythrocytes, SYBR Green DNA, 72 h; series mostly up to 28.7 µM
# Method in brief: as §1
# [12] = tested on: CP252; experiment: as above; settings: P. falciparum in erythrocytes, SYBR Green DNA, 72 h; series mostly up to 28.7 µM
# Method in brief: as §1
# [13] = tested on: CP262; experiment: as above; settings: P. falciparum in erythrocytes, SYBR Green DNA, 72 h; series mostly up to 28.7 µM
# Method in brief: as §1
# [14] = tested on: CP265; experiment: as above; settings: P. falciparum in erythrocytes, SYBR Green DNA, 72 h; series mostly up to 28.7 µM
# Method in brief: as §1
# [15] = tested on: CP286; experiment: as above; settings: P. falciparum in erythrocytes, SYBR Green DNA, 72 h; series mostly up to 28.7 µM
# Method in brief: as §1
# [16] = tested on: Dd2; experiment: as above; settings: P. falciparum in erythrocytes, SYBR Green DNA, 72 h; series mostly up to 28.7 µM
# Method in brief: as §1
# [17] = tested on: FAB9; experiment: as above; settings: P. falciparum in erythrocytes, SYBR Green DNA, 72 h; series mostly up to 28.7 µM
# Method in brief: as §1
# [18] = tested on: N140; experiment: as above; settings: P. falciparum in erythrocytes, SYBR Green DNA, 72 h; series mostly up to 28.7 µM
# Method in brief: as §1
# [19] = tested on: P94_40; experiment: as above; settings: P. falciparum in erythrocytes, SYBR Green DNA, 72 h; series mostly up to 28.7 µM
# Method in brief: as §1
# [20] = tested on: TAB109; experiment: as above; settings: P. falciparum in erythrocytes, SYBR Green DNA, 72 h; series mostly up to 28.7 µM
# Method in brief: as §1
# ATP-dependent 6-phosphofructokinase (Trypanosoma brucei brucei), sequence (O15648 whole entry, looked up): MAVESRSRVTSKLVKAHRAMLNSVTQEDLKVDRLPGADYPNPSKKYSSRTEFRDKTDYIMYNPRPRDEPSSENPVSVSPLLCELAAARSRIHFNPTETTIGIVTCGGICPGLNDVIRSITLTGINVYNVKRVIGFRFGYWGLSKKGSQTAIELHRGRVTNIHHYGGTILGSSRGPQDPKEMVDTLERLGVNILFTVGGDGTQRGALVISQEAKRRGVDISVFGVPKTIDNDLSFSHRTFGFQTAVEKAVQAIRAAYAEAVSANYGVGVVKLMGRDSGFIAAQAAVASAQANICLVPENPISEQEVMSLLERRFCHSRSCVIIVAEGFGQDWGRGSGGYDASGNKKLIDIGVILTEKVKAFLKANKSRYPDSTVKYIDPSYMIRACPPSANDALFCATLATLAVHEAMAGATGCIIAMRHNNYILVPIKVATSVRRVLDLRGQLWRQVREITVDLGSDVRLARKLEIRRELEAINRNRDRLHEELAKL
structure (smiles),measurement,setting,value
C=C1NC(=O)c2cc(CN(C)c3ccc(C(=O)N[C@@H](CCC(=O)O)C(=O)O)s3)ccc2N1,Potency,[1],inactive
same,"activity, negative = inhibition",[2]; parasite line A,2.89% (inactive)
same,"activity, negative = inhibition",[2]; parasite line B,4.82% (inactive)
same,Potency,[3],inactive
same,Potency,[4],inactive
same,Potency,[5],inactive
same,Potency,[6],inactive
same,Potency,[7],inactive
same,Potency,[8],inactive
same,Potency,[9],inactive
same,Potency,[10],inactive
same,Potency,[11],inactive
same,Potency,[12],inactive
same,Potency,[13],inactive
same,Potency,[14],inactive
same,Potency,[15],inactive
same,Potency,[16],inactive
same,Potency,[17],inactive
same,Potency,[18],inactive
same,Potency,[19],inactive
same,Potency,[20],inactive
CNC1C(O)C(OC2C(NC(=O)C(O)CN)CC(N)C(OC3OC(CN)C(O)C(O)C3O)C2O)OCC1(C)O (configuration not stated),Potency,[1],inactive
same,"activity, negative = inhibition",[2]; parasite line A,1.08% (inactive)
same,"activity, negative = inhibition",[2]; parasite line B,-10.1% (inactive)
same,Potency,[3],inactive
same,Potency,[4],inactive
same,Potency,[5],inactive
same,Potency,[6],inactive
same,Potency,[7],inactive
same,Potency,[8],inactive
same,Potency,[9],inactive
same,Potency,[10],inactive
same,Potency,[11],inactive
same,Potency,[12],inactive
same,Potency,[14],inactive
same,Potency,[15],inactive
same,Potency,[16],inactive
same,Potency,[17],inactive
same,Potency,[18],inactive
same,Potency,[19],inactive
same,Potency,[20],inactive
Nc1nc(/C(=C/CC(=O)O)C(=O)NC2C(=O)N3C(C(=O)O)=CCSC23)cs1 (configuration not stated),Potency,[1],inactive
same,"activity, negative = inhibition",[2]; parasite line A,-3.7% (inactive)
same,"activity, negative = inhibition",[2]; parasite line B,3.34% (inactive)
same,Potency,[3],inactive
same,Potency,[4],inactive
same,Potency,[5],inactive
same,Potency,[6],inactive
same,Potency,[7],inactive
same,Potency,[8],inactive
same,Potency,[9],inactive
same,Potency,[10],inactive
same,Potency,[11],inactive
same,Potency,[12],inactive
same,Potency,[13],inactive
same,Potency,[14],inactive
same,Potency,[15],inactive
same,Potency,[16],inactive
same,Potency,[17],inactive
same,Potency,[18],inactive
same,Potency,[19],inactive
same,Potency,[20],inactive
O=C(O)Cc1sc(-c2ccc(Cl)cc2)nc1-c1ccccc1,Potency,[1],inactive
same,"activity, negative = inhibition",[2]; parasite line A,4.11% (inactive)
same,"activity, negative = inhibition",[2]; parasite line B,-3.92% (inactive)
same,Potency,[3],inactive
same,Potency,[4],inactive
same,Potency,[5],inactive
same,Potency,[6],inactive
same,Potency,[7],inactive
same,Potency,[8],inactive
same,Potency,[9],inactive
same,Potency,[10],inactive
same,Potency,[11],inactive
same,Potency,[12],inactive
same,Potency,[13],inactive
same,Potency,[14],inactive
same,Potency,[15],inactive
same,Potency,[16],inactive
same,Potency,[17],inactive
same,Potency,[18],inactive
same,Potency,[19],inactive
same,Potency,[20],inactive
C=C[C@@]1(C)C[C@H](OC(=O)CSC(C)(C)CNC(=O)[C@@H](N)C(C)C)[C@@]2(C)C(C)CC[C@@]3(CCC(=O)[C@@H]32)[C@H](C)[C@H]1O (some centres not stated),Potency,[1],inactive
same,Potency,[2]; parasite line A,3.16 µM (active)
same,Potency,[2]; parasite line B,1.41 µM (active)
same,Potency,[3],8.91 µM (active)
same,Potency,[4],1.58 µM (active)
same,Potency,[5],3.55 µM (active)
same,Potency,[6],11.2 µM (active)
same,Potency,[7],1.41 µM (active)
same,Potency,[8],3.98 µM (active)
same,Potency,[9],0.675 µM (active)
same,Potency,[10],5.62 µM (active)
same,Potency,[11],5.01 µM (active)
same,Potency,[12],1.26 µM (active)
same,Potency,[13],0.239 µM (active)
same,Potency,[15],0.447 µM (active)
same,Potency,[16],0.282 µM (active)
same,Potency,[18],1.41 µM (active)
same,Potency,[19],1.58 µM (active)
same,Potency,[20],0.891 µM (active)
CC1C(=O)C(=O)C=CN1C (configuration not stated),Potency,[1],inactive
same,"activity, negative = inhibition",[2]; parasite line A,3.53% (inactive)
same,"activity, negative = inhibition",[2]; parasite line B,9.14% (inactive)
same,Potency,[3],inactive
same,Potency,[4],inactive
same,Potency,[5],inactive
same,Potency,[6],inactive
same,Potency,[7],inactive
same,Potency,[8],inactive
same,Potency,[9],inactive
same,Potency,[10],inactive
same,Potency,[11],inactive
same,Potency,[12],inactive
same,Potency,[13],inactive
same,Potency,[14],inactive
same,Potency,[15],inactive
same,Potency,[16],inactive
same,Potency,[17],inactive
same,Potency,[18],inactive
same,Potency,[19],inactive
same,Potency,[20],inactive
C/C(=C(/CCO)SS/C(CCO)=C(\C)N(C=O)Cc1cnc(C)nc1N)N(C=O)Cc1cnc(C)nc1N,Potency,[1],inactive
same,"activity, negative = inhibition",[2]; parasite line A,-6.53% (inactive)
same,"activity, negative = inhibition",[2]; parasite line B,-3.11% (inactive)
same,Potency,[3],inactive
same,Potency,[4],inactive
same,Potency,[5],inactive
same,Potency,[6],inactive
same,Potency,[7],inactive
same,Potency,[8],inactive
same,Potency,[9],inactive
same,Potency,[10],inactive
same,Potency,[11],inactive
same,Potency,[12],inactive
same,Potency,[13],inactive
same,Potency,[14],inactive
same,Potency,[15],inactive
same,Potency,[16],inactive
same,Potency,[17],inactive
same,Potency,[18],inactive
same,Potency,[19],inactive
CCC(C(=O)C(C)C(O)C(C)CCc1ccc(C)c(O)c1C(=O)O)C1OC(CC)(C2CC[C@@](O)(CC)C(C)O2)CC1C (some centres not stated),Potency,[1],inactive
same,Potency,[2]; parasite line A,0.794 µM (active)
same,Potency,[2]; parasite line B,1.12 µM (active)
same,Potency,[3],0.447 µM (active)
same,Potency,[4],0.708 µM (active)
same,Potency,[5],0.398 µM (active)
same,Potency,[6],1.26 µM (active)
same,Potency,[7],1.12 µM (active)
same,Potency,[8],0.708 µM (active)
same,Potency,[9],0.536 µM (active)
same,Potency,[10],1 µM (active)
same,Potency,[11],1 µM (active)
same,Potency,[12],0.794 µM (active)
same,Potency,[13],0.953 µM (active)
same,Potency,[14],0.891 µM (active)
same,Potency,[15],0.631 µM (active)
same,Potency,[16],0.794 µM (active)
same,Potency,[17],2 µM (active)
same,Potency,[18],0.562 µM (active)
same,Potency,[19],0.316 µM (active)
same,Potency,[20],0.891 µM (active)
NC(CSSCC(N)C(=O)O)C(=O)O (configuration not stated),Potency,[1],inactive
same,"activity, negative = inhibition",[2]; parasite line A,5.04% (inactive)
same,"activity, negative = inhibition",[2]; parasite line B,19% (inactive)
same,Potency,[3],inactive
same,Potency,[4],inactive
same,Potency,[5],inactive
same,Potency,[6],inactive
same,Potency,[7],inactive
same,Potency,[8],inactive
same,Potency,[9],inactive
same,Potency,[10],inactive
same,Potency,[11],inactive
same,Potency,[12],inactive
same,Potency,[13],inactive
same,Potency,[14],inactive
same,Potency,[15],inactive
same,Potency,[16],inactive
same,Potency,[17],inactive
same,Potency,[18],inactive
same,Potency,[19],inactive
same,Potency,[20],inactive
CNC1=CN(O)C(c2ccccc2)=c2cc(Cl)ccc2=N1,Potency,[1],inactive
same,Potency,[2]; parasite line A,3.55 µM (active)
same,Potency,[2]; parasite line B,2.24 µM (active) and 11.2 µM (active)
same,Potency,[3],1 µM (active)
same,Potency,[5],11.2 µM (active) and inactive
same,Potency,[6],4.47 µM (active)
same,Potency,[8],0.1 µM (active)
same,Potency,[9],4.26 µM (active)
same,Potency,[11],inactive
same,Potency,[12],8.91 µM (active)
same,Potency,[13],inactive
same,Potency,[14],6.31 µM (active)
same,Potency,[15],4.47 µM (active)
same,Potency,[16],inactive
same,Potency,[17],2.51 µM (active)
same,Potency,[19],5.62 µM (active)
same,Potency,[20],3.55 µM (active)

# From PubChem BioAssay (NCATS)
